Data on two compounds can be found in PubChem BioAssay AID651919 (Sanford-Burnham Center for Chemical Genomics, 2012).

The assay addresses C-X-C chemokine receptor type 6 (Homo sapiens) (UniProt O00574). As to the kind of experiment: antagonism of CXCR6 versus CXCR5 signaling – cell-based, CHO-K1 PathHunter beta-arrestin, luminescence, set 4, selectivity assay for CXCR6 antagonist project, profiling panel (AID 651919). The settings on record: run 4, at 79 µM (top of the series).

C-X-C chemokine receptor type 6 (Homo sapiens), sequence (O00574 whole entry, looked up): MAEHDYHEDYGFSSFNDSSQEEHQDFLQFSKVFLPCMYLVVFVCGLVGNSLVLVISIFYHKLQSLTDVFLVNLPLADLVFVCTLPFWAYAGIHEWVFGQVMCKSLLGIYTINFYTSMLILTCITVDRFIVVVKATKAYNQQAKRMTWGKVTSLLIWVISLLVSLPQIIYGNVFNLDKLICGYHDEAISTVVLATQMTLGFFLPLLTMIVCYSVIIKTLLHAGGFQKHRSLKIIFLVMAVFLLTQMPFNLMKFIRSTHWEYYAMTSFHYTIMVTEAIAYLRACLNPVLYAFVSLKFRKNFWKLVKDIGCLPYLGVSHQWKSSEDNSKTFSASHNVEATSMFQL

For `COc1cc(C(=O)NC2CC3CCCC(C2)N3CC(=O)Nc2ccccc2)cc(OC)c1OC` (configuration not stated), the inhibition came to 92.9%.

`COc1cc(C(=O)NC2CC3CCCC(C2)N3CC(=O)Nc2ccccc2Cl)cc(OC)c1OC` (configuration not stated) returned an inhibition of 99%.
